The values that follow come from PubChem BioAssay (NCATS).

Test [1] in a line: Primary qHTS for Huh7 cytotoxicity: counterscreen for inhibitors of MERS-S pseudotyped particle cell entry (AID 1479147). In general terms: In qHTS, concentration-response curves come from the screen itself.
The nature of test [2]: Primary qHTS for inhibitors of MERS-S pseudo-typed particle cell entry (AID 1479149). Further: nearly all actives have a fitted effect of over 60% in size. Further: potency means the concentration at half of the fitted maximal effect. On activity change, negative = inhibition: on the % scale 0 is the no-effect control and ±100 the full control effect.
Test [3] can be described thus: Primary qHTS for Vero E6 cytotoxicity: counterscreen for inhibitors of SARS-S pseudo-typed particle cell entry (AID 1479150).
Test [4] is described as follows: Confirmatory qHTS for VERO E6 Cytotoxicity Assay: Counterscreen for SARS-CoV-2 CPE Assay (AID 1508605). Further: nearly all actives have a fitted effect of over 60% in size. Further: potency means the concentration at half of the fitted maximal effect.
Test [5] can be described thus: Confirmatory qHTS for activators (rescue) of SARS-CoV-2 Cytopathic Effect (CPE) (AID 1508606). Further: potency means the concentration at half of the fitted maximal effect; nearly all actives have a fitted effect of over 70% in size.
Test [6] in a line: Primary qHTS for inhibitors of La Crosse Virus (LACV) - induced cell death in SH-SY5Y cells (AID 1508616; active means well fitted curve in the direction sought with a large enough effect; an effect the other way counts as inactive or inconclusive;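 further: top concentration of the series differs between compounds; 0% = infected DMSO wells and 100% = uninfected DMSO wells; higher means more rescue of cells from virus-induced death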). In short, it runs like this:
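Readout was luminescence from ATPLite 1step added after a 6-day LACV infection (0.01 MOI) of SH-SY5Y cells that had received pin-transferred compound 24 hr after seeding.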

Test [7] deals with Calcium and integrin-binding protein 1 (Homo sapiens) (UniProt Q99828). In words: Primary qHTS for Identification of Calcium Integrin Binding Protein 1 (CIB1) Competitor (AID 1508620; active means well fitted curve in the direction sought with a large enough effect; an effect the other way counts as inactive or inconclusive;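 further: GST tagged CIB1 binding a fluorescein labelled alphaIIb integrin peptide tracer; top concentration of the series differs between compounds; on the % scale 0 is the no-effect control and ±100 the full control effect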). In short, it runs like this:
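CIB1-GST (1 uM final) and compound incubated 15 min at room temperature before adding FITC-alphaIIb peptide tracer (100 nM final). Competition for binding read by fluorescence polarization (ex 480, em 540) after another 15 min at room temperature.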

Test [8] can be described thus: Primary qHTS for small molecule stabilizers of the endoplasmic reticulum resident proteome: Secreted ER Calcium Modulated Protein (SERCaMP) assay (AID 1508630; active means well fitted curve in the direction sought with a large enough effect; an effect the other way counts as inactive or inconclusive; further: on the % scale 0 is the no-effect control and ±100 the full control effect). In short, it runs like this:
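GLuc-SERCaMP-expressing SH-SY5Y cells, pretreated 16 h with compound, are challenged with thapsigargin to empty ER calcium stores; after 4 h, coelenterazine is added directly to the medium and luminescence is imaged.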

A short description of test [9]: A High-Content qHTS Against Drug Library for the Identification of Small Molecules that Inhibit DYT1 Early Onset Primary Dystonia-Associated Cell Pathology (AID 1645839). Further: potency means the concentration at half of the fitted maximal effect. In short, it runs like this: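 In this high-content image screen, delE TorsinA mislocalization in inducible Flp-In 293 cells is scored as %pathology, with cell count serving as the counterscreen. Compound exposure lasts 48 h under tetracycline induction in reduced-serum medium.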

Test [10] concerns the target Cytochrome P450 2C9 (Homo sapiens) (UniProt P11712). In words: Cytochrome P450 family 2 subfamily C member 9 (CYP2C9) small molecule antagonists: luciferase biochemical (cell-free) qHTS assay (AID 1645842; active means well fitted curve in the direction sought with a large enough effect in the repeat runs; an effect the other way counts as inactive or inconclusive; further: nearly all actives have a fitted effect of over 55% in size; further: potency means the concentration at half of the fitted maximal effect). In short, it runs like this:
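Luminescence, after 20 min with luciferin detection reagent, reflected CYP2C9 turnover during a 1 h NADPH-driven reaction at 37C. Enzyme-substrate mix contained 0.4% bovine serum albumin and was preincubated with compound 10 min at room temperature.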

Test [11] can be described thus: Cytotoxicity counterscreen for inhibitors of SARS-CoV-2 cell entry (AID 1645845). Further: nearly all actives have a fitted effect of over 50% in size. In short, it runs like this: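 48 h compound treatment (after 1 h preincubation), HEK293-ACE2 cells, 37 C/5% CO2; ATP luminescence endpoint; normalized to cell wells and media blanks.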
A general note: A counterscreen serves to expose hits that act by an unwanted route or on another target.

The nature of test [12]: Primary qHTS to identify inhibitors of SARS-CoV-2 cell entry (AID 1645846). Further: nearly all actives have a fitted effect of over 45% in size. The conditions noted are these: activity change, negative = inhibition: at 57.1 µM (top of the series) unless noted. In short, it runs like this:
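Data are normalized to wells receiving SARS-CoV-2-S pseudoparticles and those given bald particles. Entry signal was luciferase luminescence in stable hACE2 Expi293F cells, 48 hr post-infection, after 1 hr compound pretreatment.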

Test [13] deals with Cytochrome P450 2D6 (Homo sapiens) (UniProt P10635). In words: Cytochrome P450 family 2 subfamily D member 6 (CYP2D6) small molecule antagonists: luciferase biochemical (cell-free) qHTS assay (AID 1645840; active means well fitted curve in the direction sought with a large enough effect in the repeat runs; an effect the other way counts as inactive or inconclusive; further: nearly all actives have a fitted effect of over 55% in size; further: potency means the concentration at half of the fitted maximal effect). In short, it runs like this:
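P450-Glo luminescent screen: recombinant CYP2D6 enzyme–proluciferin substrate mix preincubated with compound 10 min at room temperature, then NADPH regeneration added for 1 h at room temperature. Detection reagent added for 20 min; luciferin light read as relative luminescence units.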

For test [14], the target named is Cytochrome P450 3A4 (Homo sapiens) (UniProt P08684). In words: Cytochrome P450 family 3 subfamily A member 4 (CYP3A4) small molecule antagonists: luciferase qHTS assay (AID 1645841; active means well fitted curve in the direction sought with a large enough effect in the repeat runs; an effect the other way counts as inactive or inconclusive; further: nearly all actives have a fitted effect of over 45% in size). In short, it runs like this:
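Luminescent CYP3A4 activity readout: compounds plus enzyme-substrate mix 10 min at room temperature, reaction started with NADPH regenerating system for 1 h, stopped with detection reagent, read after 20 min. Ketoconazole served as control.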

Another test deals with Papain (Carica papaya) (UniProt P00784). In words: Primary qHTS assay for inhibitors of the protease papain (AID 1645873; active means well fitted curve in the direction sought with a large enough effect; an effect the other way counts as inactive or inconclusive;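 further: papain turnover of Z-FR-AMC read as the AMC fluorescence gain over 10 min; on the % scale 0 is the no-effect control and ±100 the full control effect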).
Papain (Carica papaya), sequence (P00784 whole entry, looked up): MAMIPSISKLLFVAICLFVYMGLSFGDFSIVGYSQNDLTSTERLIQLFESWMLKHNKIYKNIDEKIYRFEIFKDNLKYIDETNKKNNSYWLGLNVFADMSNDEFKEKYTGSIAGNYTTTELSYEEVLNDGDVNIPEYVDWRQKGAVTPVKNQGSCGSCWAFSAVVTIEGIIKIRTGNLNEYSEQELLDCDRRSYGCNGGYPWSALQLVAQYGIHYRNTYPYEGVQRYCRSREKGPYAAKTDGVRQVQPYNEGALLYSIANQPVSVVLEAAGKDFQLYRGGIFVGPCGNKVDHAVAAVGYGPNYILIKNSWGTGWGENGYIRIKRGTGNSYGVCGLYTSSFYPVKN
A short description of test [15]: Cell Viability qHTS for small molecule stabilizers of the endoplasmic reticulum resident proteome (AID 1508629; active means well fitted curve in the direction sought with a large enough effect; an effect the other way counts as inactive or inconclusive;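 further: potency means the concentration at half of the fitted maximal effect; compound exposure about 46 h in total before the viability read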). The conditions noted are these: cell viability counter-screen, 100 nM thapsigargin for final 4 h.

Values joined by “and” are separate entries in the source; they are usually repeats but may differ in a detail not shown here. Equal entries are not always repeated. Results filed as inconclusive are left out. Some compounds were tested as several samples or in several runs, with calls that do not always agree. Active and inactive are the calls of the source. Unless noted, the call rests on the fitted dose curve.

Cytochrome P450 2D6 (Homo sapiens), sequence (P10635 whole entry, looked up): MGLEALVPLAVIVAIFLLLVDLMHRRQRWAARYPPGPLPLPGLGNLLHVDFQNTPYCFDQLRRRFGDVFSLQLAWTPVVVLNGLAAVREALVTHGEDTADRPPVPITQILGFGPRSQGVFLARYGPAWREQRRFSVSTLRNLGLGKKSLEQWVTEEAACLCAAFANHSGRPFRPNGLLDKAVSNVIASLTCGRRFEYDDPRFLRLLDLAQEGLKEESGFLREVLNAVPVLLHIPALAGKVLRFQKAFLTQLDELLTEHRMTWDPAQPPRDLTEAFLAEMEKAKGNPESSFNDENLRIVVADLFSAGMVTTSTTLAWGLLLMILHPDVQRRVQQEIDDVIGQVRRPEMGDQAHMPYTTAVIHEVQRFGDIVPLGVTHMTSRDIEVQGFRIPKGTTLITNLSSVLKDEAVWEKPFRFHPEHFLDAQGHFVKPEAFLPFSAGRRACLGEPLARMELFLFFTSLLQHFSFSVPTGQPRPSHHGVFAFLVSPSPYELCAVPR
Calcium and integrin-binding protein 1 (Homo sapiens), sequence (Q99828 whole entry, looked up): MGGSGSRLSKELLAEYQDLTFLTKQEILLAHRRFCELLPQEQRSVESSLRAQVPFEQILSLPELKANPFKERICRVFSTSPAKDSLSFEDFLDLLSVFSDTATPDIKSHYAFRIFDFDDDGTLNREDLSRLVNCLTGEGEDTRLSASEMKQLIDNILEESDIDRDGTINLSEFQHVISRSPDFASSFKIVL
Cytochrome P450 3A4 (Homo sapiens), sequence (P08684 whole entry, looked up): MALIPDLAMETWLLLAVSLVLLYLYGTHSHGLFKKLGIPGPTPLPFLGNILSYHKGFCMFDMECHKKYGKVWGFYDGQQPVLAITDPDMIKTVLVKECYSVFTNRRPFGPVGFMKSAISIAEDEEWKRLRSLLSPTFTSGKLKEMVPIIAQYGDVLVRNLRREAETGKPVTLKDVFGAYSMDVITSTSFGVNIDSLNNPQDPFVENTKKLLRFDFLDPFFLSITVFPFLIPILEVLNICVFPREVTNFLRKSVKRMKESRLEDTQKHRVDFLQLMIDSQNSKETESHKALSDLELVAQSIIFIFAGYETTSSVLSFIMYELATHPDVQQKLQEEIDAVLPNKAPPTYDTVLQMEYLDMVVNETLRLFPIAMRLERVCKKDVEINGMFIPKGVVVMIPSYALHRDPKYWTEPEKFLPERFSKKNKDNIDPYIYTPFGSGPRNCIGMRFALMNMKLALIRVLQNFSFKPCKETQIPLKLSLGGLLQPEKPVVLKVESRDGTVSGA
Cytochrome P450 2C9 (Homo sapiens), sequence (P11712 whole entry, looked up): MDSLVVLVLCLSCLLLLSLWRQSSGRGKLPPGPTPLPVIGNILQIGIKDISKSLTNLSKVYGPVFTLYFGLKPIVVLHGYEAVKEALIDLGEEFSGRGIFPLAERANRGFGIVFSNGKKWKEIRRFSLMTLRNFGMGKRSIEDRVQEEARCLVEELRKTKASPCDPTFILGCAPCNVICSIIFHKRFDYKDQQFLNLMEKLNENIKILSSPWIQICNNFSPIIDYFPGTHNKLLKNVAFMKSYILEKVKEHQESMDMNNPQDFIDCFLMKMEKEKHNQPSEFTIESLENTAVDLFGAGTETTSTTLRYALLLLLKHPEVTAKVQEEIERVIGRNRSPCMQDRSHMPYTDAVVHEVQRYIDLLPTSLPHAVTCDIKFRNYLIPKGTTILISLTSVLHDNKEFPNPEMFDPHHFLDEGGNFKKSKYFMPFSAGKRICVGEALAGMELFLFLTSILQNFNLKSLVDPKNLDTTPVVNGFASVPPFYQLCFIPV

`Cc1c(O)cccc1C(=O)N[C@@H](CSc1ccccc1)[C@H](O)CN1C[C@H]2CCCC[C@H]2C[C@H]1C(=O)NC(C)(C)C`: the Potency result in [1], in test [2] and in test [3] was “inactive” throughout. In addition, the Potency was 12.6 µM (active) in test [4] and 3.16 µM (active) in [5].
As to `C=CCN1CC[C@]23c4c5ccc(O)c4O[C@H]2C(=O)CC[C@@]3(O)[C@H]1C5`, the Potency result in [1], in [2], in test [3], in test [6], in test [7] and in test [9] was “inactive” throughout. Moreover, the Potency result in test [10] and in [11] was “inactive” throughout. Besides, the result in [8] was inactive. In addition, in test [12], the activity change, negative = inhibition came out at 2.17%.
As for `CC(C)=CC1C(C(=O)OCc2cccc(Oc3ccccc3)c2)C1(C)C` (configuration not stated), the Potency result in [1], in [2], in test [3], in test [6], in test [7] and in [9] was “inactive” in each case. Moreover, the Potency entry in [11] and in test [12] was “inactive” throughout. The result in [8] was inactive. In addition, the Potency in test [10] was 3.89 µM (active).
With `CC(C)NCC(O)c1ccccc1Cl` (configuration not stated), the Potency entry in test [1], in [2], in [3], in [6], in test [7] and in test [9] was “inactive” throughout. The Potency result in test [10], in test [11] and in test [12] was “inactive” each time. The Potency in [13] was 11 µM (active).
`CC(C)C(=O)Nc1ccc([N+](=O)[O-])c(C(F)(F)F)c1`: the Potency entry in test [1] is “inactive”. The Potency in test [2] was 22.4 µM (active).
Take `O=[N+]([O-])c1cc([As](=O)(O)O)ccc1O`: the Potency entry in test [1], in [2], in [3], in test [6], in [7] and in [9] was “inactive” throughout. Also, the Potency entry in [13] and in [10] was “inactive” in each case. Moreover, the result in test [8] and in [14] was inactive. Also, the activity change, negative = inhibition in [12] was -27.8%.
`NCC1(CC(=O)O)CCCCC1`: the Potency entry in [1], in test [2], in [3], in test [6], in [7] and in test [9] was “inactive” throughout. For the same compound, the Potency entry (in [13]; in test [10]; in test [11]; with Papain (Carica papaya)) was “inactive” throughout. In addition, the result in [8] was inactive. The activity change, negative = inhibition in test [12] was found to be 1.13%.
For `Nc1ccncc1`, the Potency entry in test [1], in [2], in test [3], in test [6], in test [7] and in [9] was “inactive” throughout. For the same compound, the Potency entry (in test [11]; in the test with Papain (Carica papaya)) was “inactive” in each case. Moreover, the result in test [8] was inactive. The activity change, negative = inhibition in test [12] is -28.2% [at 114 µM].
As for `C[C@]12CC[C@H]3[C@@H](CCC4=CC(=O)CC[C@@H]43)[C@@H]1CC[C@@H]2OC(=O)CCc1ccccc1`, the Potency result in [1], in [2], in test [3], in [6], in test [7] and in [9] was “inactive” in each case. For the same compound, the Potency result in test [13] and in test [11] was “inactive” in each case. Besides, the result in [8] and in [14] was inactive. The Potency in test [10] is 27.5 µM (active). Also, the activity change, negative = inhibition in test [12] was 2.01%.
As to `NCC(CC(=O)O)c1ccc(Cl)cc1` (configuration not stated), the outcome in test [1], in test [2] and in [3] was “inactive [at 0.573 µM]” each time. Besides, the Potency entry (in test [6]; with Papain (Carica papaya)) was “inactive” in each case. Besides, the activity change, negative = inhibition in test [7] was 5.6% [at 1.07 µM] (inactive); in test [13] it was 14.3% [at 0.91 µM] (inactive); in test [10] it was 15.7% [at 0.91 µM] (inactive). For the same compound, in test [8], the outcome was inactive. The % pathology change, negative = correction in test [9] was 14.6% [at 0.369 µM] (inactive).
With `O=P1(NCCCl)OCCCN1CCCl` (configuration not stated), the Potency result in [1], in test [2], in [3], in test [6], in test [7] and in [9] was “inactive” in each case. For the same compound, the Potency result in test [11] and in test [12] was “inactive” throughout. Further, the result in [8] was inactive. The activity change, negative = inhibition in test [12] is -11%.
Take `NCCC(O)(P(=O)(O)O)P(=O)(O)O`: the Potency entry in [1], in [2] and in [3] was “inactive” in each case.
As for `CC(C)(C)NCC(O)c1cc(Cl)c(N)c(Cl)c1` (configuration not stated), the Potency entry in test [1], in [2], in test [3], in [6], in [7] and in test [9] was “inactive” in each case. The Potency result in test [10] and in test [11] was “inactive” throughout. Also, the outcome in test [8] was inactive.
Regarding `CC(=O)Nc1cc([As](=O)(O)O)ccc1O`, the Potency result in [1], in [2], in [3], in test [6], in test [7] and in [9] was “inactive” each time. Moreover, the Potency entry in [13], in [10] and in test [11] was “inactive” throughout. In addition, the activity change, negative = inhibition in [12] is -7.63%.
For `CN1CCN(C(=O)O[C@H]2c3nccnc3C(=O)N2c2ccc(Cl)cn2)CC1`, the Potency result in test [1], in test [2], in test [3], in test [6], in test [7] and in test [9] was “inactive” throughout. In addition, the Potency entry in test [10], in [11] and in test [12] was “inactive” each time. The outcome in [8] was inactive.
Consider `Oc1ccccc1-c1ccccc1`, for which the Potency entry in test [1], in [2], in test [3], in test [6], in test [7] and in [9] was “inactive” in each case. Further, the Potency entry in test [13], in [10], in [11] and in [12] was “inactive” in each case. Further, in [8], the outcome was inactive.
On to `CCCCc1oc2ccccc2c1C(=O)c1cc(I)c(OCCN(CC)CC)c(I)c1`, for which the Potency result in test [1], in [3], in test [4] and in [11] was “inactive” throughout. In [2], the Potency was 10 µM (active).
As for `c1ccc2c(c1)Nc1ccccc1S2`, the Potency entry in test [1], in test [2], in test [3], in test [6], in [7] and in [9] was “inactive” in each case. The Potency entry in test [13], in [10], in [11] and in test [12] was “inactive” throughout. Further, the outcome in test [8] was inactive.
With `CCC(C(N)=O)N1CCCC1=O` (configuration not stated), the Potency entry in [1], in [2], in test [3], in test [6], in test [7] and in test [9] was “inactive” in each case. The Potency entry in [13], in test [10] and in test [11] was “inactive” throughout. In test [8], the result was inactive. Moreover, the activity change, negative = inhibition in test [12] is -16.2%.
For `OCCOc1ccccc1`, the Potency entry in [1], in test [2], in test [3], in [6], in test [7] and in test [9] was “inactive” in each case. Besides, the Potency entry in test [13] and in test [10] was “inactive” in each case.
With `Oc1cccc2cccnc12`, the Potency entry in test [1], in [3], in test [6], in test [7], in test [13] and in [11] was “inactive” in each case. The Potency entry in [2] was “inactive and 3.55 µM (active)”; in test [15], 20 µM (active); in [9], 31.6 µM (active) and inactive. Moreover, the outcome in test [8] and in test [14] was inactive. The activity change, negative = inhibition in test [12] is -23.4%.
